# Source: PubChem (The Scripps Research Institute Molecular Screening Center)
# CHO-K1 Ca antag: M1 antagonist counterscreen hit in parental CHO-K1 cells. ATP-induced calcium, Fluo-8 fluorescence. inhibition, % at 3 µM. 360,000 compounds, 0.6% hits;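 active = inhibition above a per-plate cutoff, the plate's mean sample inhibition plus 3 SD, cut at about 24% in these data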;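 note: 0% = DMSO plus EC80 ATP and 100% = DMSO alone without ATP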
# M1 antag: blocks human M1 muscarinic receptor | P11229 | CHO-K1 hM1, Fluo-8 calcium fluorescence, ACh EC80 antagonist | inhibition, % at 3 µM | 360,000 compounds, 1.3% hits;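 active = percent inhibition above its own plate's cutoff, namely the mean of that plate's compound wells plus 3 SD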;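 note: peak over basal fluorescence ratio during 140 s after agonist addition; 0% = ACh EC80 plus DMSO and 100% = DMSO alone without agonist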
# Target sequence (P11229 whole entry, looked up): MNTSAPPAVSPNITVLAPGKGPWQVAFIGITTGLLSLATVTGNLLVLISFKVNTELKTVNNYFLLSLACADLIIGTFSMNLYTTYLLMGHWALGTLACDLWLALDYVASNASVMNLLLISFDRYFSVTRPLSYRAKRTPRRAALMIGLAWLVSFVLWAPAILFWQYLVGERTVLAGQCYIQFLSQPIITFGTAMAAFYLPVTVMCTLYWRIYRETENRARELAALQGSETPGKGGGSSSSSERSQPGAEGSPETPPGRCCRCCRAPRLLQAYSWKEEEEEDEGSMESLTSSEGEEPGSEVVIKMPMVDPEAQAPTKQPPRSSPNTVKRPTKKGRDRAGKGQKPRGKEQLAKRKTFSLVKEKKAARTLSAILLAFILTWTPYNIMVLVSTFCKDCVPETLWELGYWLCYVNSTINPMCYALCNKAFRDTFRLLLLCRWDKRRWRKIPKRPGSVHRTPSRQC
# M1 PAM parental: counter-screen for M1 PAMs: effect in parental CHO-K1 cells; ATP EC20, Fluo-8 calcium fluorescence; 0% at ATP EC20, 100% at ATP max; activation, % at 3 µM; 360,000 compounds, 0.02% hits; AID 602247;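 active = activation above the run cutoff, the mean activation of all test compounds plus 3 SD, cut at about 40% in these data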;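 note: peak over basal fluorescence ratio in a 140 s read after ATP addition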
# CHRM1 PAM: positive allosteric modulators of human M1 muscarinic receptor; P11229; CHO-K1 hM1, Fluo-8 calcium fluorescence, ACh EC20; 0% = ACh EC20, 100% = maximal ACh; activation, % at 3 µM; 360,000 compounds, 0.088% hits; AID 588819; in the data active = activation above about 19%, passing the limit was not always enough
# M1 ag parental: M1 agonist counterscreen hit in parental CHO-K1 cells; Fluo-8 calcium fluorescence; scaled to maximal ATP response, vehicle zero; activation, % at 3 µM; 360,000 compounds, 0.48% hits; in the data active = activation above about 15%;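 note: untransfected CHO-K1 host cells lacking M1 receptor as counterscreen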
# CHRM1 agonist: agonists of human M1 muscarinic receptor. P11229. CHO-K1 hM1, Fluo-8 calcium fluorescence, agonist mode; 0% DMSO, 100% acetylcholine EC100. activation, % at 3 µM. 360,000 compounds, 0.33% hits;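 active = activation above the run's mean compound activation plus 3 SD, cut at about 16% in these data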;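 note: peak over basal fluorescence ratio within a 140 s kinetic read after compound addition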
# * marks the source's active call; other numbers are inactive results. Compounds with a hit are over-represented: about 2.4% of the library has one in this group of screens.
SMILES,CHO-K1 Ca antag,M1 antag,M1 PAM parental,CHRM1 PAM,M1 ag parental,CHRM1 agonist
Cc1ccc(C)[n+](CC(=O)c2ccc(-c3ccccc3)cc2)c1,11.7,43.6*,17.2,-34.5,0.3,-15.8
CC(C)c1ccccc1OCCCN1CCCC1,15.7,41.7*,-20.8,-25.7,0.3,-10.2
CC1(C)CC(=O)C(C=NCCN2CCN(CCCCS(=O)(=O)O)CC2)=C(O)C1,24.8*,4.0,-7.7,2.3,-0.2,-3.4
COc1cc(/C=C2/SC(=S)NC2=O)ccc1OS(=O)(=O)c1ccc(C)cc1,24.8*,11.5,-4.0,-9.8,10.8,-0.1
CCOC(=O)C1(CCOc2ccccc2)CCN(Cc2ccc(NC(C)=O)cc2)CC1,-0.7,3.6,-12.5,-9.1,0.5,-9.1
Cc1cc(=O)c(C(=O)O)c(C)n1-c1ccccc1,1.0,-1.9,-0.2,22.3,0.3,8.7
CCSc1nnc(NC(=O)NC(CC)(C(F)(F)F)C(F)(F)F)s1,34.5*,6.8,-4.5,-1.6,6.8,0.6
OCC[C@@H]1C[C@H](O)[C@@H](O)[C@@]2(OCCc3cc(Cl)ccc32)O1,11.7,-6.7,2.3,0.1,0.1,-2.7
CN(c1ccc(C(=O)NCCSCc2ccccc2)cc1)S(=O)(=O)c1ccccc1,24.2*,14.7,-9.0,-7.5,-0.2,-1.6
COc1ccc(N2CC(C(=O)Nc3nc4ccc(S(C)(=O)=O)cc4s3)CC2=O)cc1 (stereo unspecified),-15.9,-3.1,12.2,4.9,0.6,-3.7
CCOC(=O)c1ccc(NC(=O)C(CC)(CC)C(=O)OCC)cc1,25.0*,4.8,-3.4,3.0,-0.4,-4.7
Cc1ccc(S(=O)(=O)N(C)C[C@@H]2OCCCC[C@@H](C)Oc3ccc(NS(=O)(=O)c4c(C)noc4C)cc3C(=O)N([C@H](C)CO)C[C@@H]2C)cc1,-8.4,-5.9,5.8,-5.3,0.5,-9.5
COc1cccc(CNC(=O)COC(=O)c2nc(Cl)c(Cl)c(Cl)c2Cl)c1,4.5,5.4,-11.8,0.2,-0.8,-6.9
COc1ccc(OC)c2sc(N3CCN(c4ccccc4)CC3)nc12,27.6*,9.0,-5.3,5.7,0.0,-0.1
CCn1cc(C(=O)N[C@H](C(=O)NCCCN2CCOCC2)C(C)C)c(=O)c2cc3c(cc21)OCO3,-13.9,-9.3,22.3,8.2,1.2,-3.8
CCOC(=O)c1ccc(NC(=O)CCc2nc(-c3ccccc3)no2)cc1,5.9,31.1*,4.5,-9.8,5.8,-0.1
CCOC(=O)n1c(=O)oc2ccc(Cl)cc21,29.2*,-5.3,-6.0,-1.7,-0.2,0.2
O=C(COc1cc2oc(=O)c3c(c2cc1Cl)CCCC3)NCC1CCC(C(=O)O)CC1 (stereo unspecified),-13.4,-18.1,-3.0,10.4,0.1,1.7
O=C(NCC(c1ccco1)N1CCCC1)c1ccccc1Sc1ccc(C(F)(F)F)cc1[N+](=O)[O-] (stereo unspecified),0.3,94.6*,1.8,-27.5,0.8,-7.9
O=C(NCc1ccccc1)/C(=C\c1ccc([N+](=O)[O-])cc1)NC(=O)c1ccco1,-0.9,-11.2,-2.0,15.1,1.3,17.0*
N#CCc1ccc(NC(=O)c2cc(S(=O)(=O)N3CCOCC3)ccc2Cl)cc1,-6.5,10.3,19.5,0.1,5.6,-2.3
C[N+]1(CCCCSc2ccc(O)cc2)CCCCC1,-8.6,20.7,-8.0,-20.4,-0.1,-10.6
Cc1ccc(S(=O)(=O)n2cnc3cc([N+](=O)[O-])ccc32)c(C)c1C,24.9*,12.8,-8.8,-7.7,0.3,-1.5
CC1=NNC(=O)C1C(c1cccc(O)c1)C(C#N)C#N (stereo unspecified),28.8*,22.2,-22.7,-8.6,0.5,-2.7
CSc1nsc(SC)c1C(=O)OCC(F)(F)F,-18.1,-52.3,21.9,23.5*,-0.1,-0.6
SMILES,CHO-K1 Ca antag,M1 antag,M1 PAM parental,CHRM1 PAM,M1 ag parental,CHRM1 agonist
COc1ccc2cc(C3=CC(=O)CCC3)ccc2c1,-12.1,13.8,14.6,-9.3,1.1,-1.8
Nc1nc(N2CCN(c3ccccn3)CC2)nc2ccccc12,7.5,36.5*,-23.1,-28.5,1.1,-8.6
Nc1ncnc2c1ncn2[C@@H]1O[C@H](CO)C[C@H]1O,24.2*,-19.5,-4.5,1.0,-0.7,-2.2
Cc1c(C(=O)OCC[N+]2(C)CCCCC2)oc2ccccc12,-5.2,54.5*,16.7,-34.7,0.1,-13.7
CC(=O)Nc1cc(-c2ccc(C(=O)NC3CC3)cc2)cn2c(-c3cccc(C(F)(F)F)c3)cnc12,11.1,4.6,-13.8,-3.9,2.9,-2.6
Fc1ccc(-c2cn(-c3ccccc3)c3[n+]2CCS3)cc1,-7.3,11.3,13.2,-12.4,0.5,-7.0
C[C@H](NS(=O)(=O)c1ccc2c(c1)OCCCO2)C(=O)N1CCN(c2ccc(F)cc2)CC1,-14.3,-7.6,5.1,6.1,7.7,0.9
CCOC(=O)c1cc2occc2n1Cc1c(F)cccc1Cl,-8.9,-14.2,17.5,5.2,0.0,-4.1
COc1ccc(CN2C[C@]3(CO)O[C@@H](CO)C[C@@H]3S2(=O)=O)cc1,-18.1,-14.4,15.8,11.2,0.6,-3.6
O=C(CCC(=O)N1CCN(c2ccc(Cl)c(Cl)c2)CC1)c1ccccc1,13.8,43.8*,-14.5,-19.1,12.0,0.0
CC(=O)c1cccc(N=c2scc(-c3ccc(S(=O)(=O)N4CCOCC4)cc3)n2CCO)c1,32.4*,31.2,-6.2,-18.2,10.4,-2.0
Cc1ccc(C(=O)CSC2=C(C#N)C(c3ccco3)C3=C(CCCC3=O)N2)cc1 (stereo unspecified),-6.8,-5.7,8.0,1.4,0.3,-6.5
CC(C)c1ccc(NC2=CC(=O)CC(C)(C)C2)cc1,-11.4,-11.7,-6.3,6.7,0.6,-5.2
CCn1c(COc2ccccc2)nnc1SCC(=O)Nc1ccc(N2CCOCC2)cc1,4.6,2.6,-7.3,-1.0,0.0,-5.3
CCOC(=O)c1c(N)sn(-c2ccccc2C)c1=S,2.4,33.7*,-2.0,-9.4,0.4,-3.6
CCCN1CCc2c(sc(NC(=O)C3CCN(S(=O)(=O)c4cccs4)CC3)c2C(N)=O)C1,28.8*,53.4*,-36.5,-23.1,0.1,-7.1
COc1ccccc1-c1nnc(SCC(=O)NNC(=O)c2ccccc2F)n1C,-16.7,-1.2,17.3,5.6,0.6,-0.9
Cc1cc(C(=O)NCC(=O)OCC(=O)NCCc2ccccc2)ccc1[N+](=O)[O-],52.6*,5.8,-18.1,2.9,-1.0,-1.4
Cc1ccc(C)c(N2N=C(C(=O)N(CC(C)C)c3c(N)n(Cc4ccccc4)c(=O)[nH]c3=O)CCC2=O)c1,-6.0,-3.2,14.2,9.1,2.5,3.3
O=C(Nc1ccc2c(c1)OCCO2)c1c(Cl)cccc1Cl,9.4,31.6*,-5.3,-16.6,-0.3,-5.2
COc1ccc(N2CCN(CCNC(=O)Nc3ccc(C)c(Cl)c3)CC2)cc1,-11.7,-14.4,-8.4,11.1,18.4*,-0.7
CCN(CC)CCOC(=O)CCc1cccc2ccccc12,-11.4,11.0,16.5,-12.6,0.6,-2.7
